Assay outcomes deposited in PubChem by National Center for Advancing Translational Sciences (NCATS).
Hits are enriched below; roughly 21% of the tested compounds scored in any of these assays.
TDP1 cell CPT = growth inhibition of DT40 Tdp1-/-;hTDP1 cells with camptothecin (screen for TDP1 inhibitors); chicken DT40 Tdp1-/-;hTDP1 cells + 20 nM CPT, ATP luminescence, 48 h; 12% of 420,000 active; Potency, µM (doses to about 46.2 µM), actives largely listed as inhibitors; AID 686979; further: nearly all actives have a fitted effect of over 55% in size
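Cell growth measured by CellTiter-Glo luminescence after a minimum 48 h, 37 C compound exposure with 20 nM CPT in Tdp1-knockout DT40 cells stably expressing hTDP1, seeded 400/well; qHTS titration format.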
RORgamma inh = inhibitors of mouse ROR gamma transcriptional activity; P51450; Drosophila S2 Gal4-RORgamma UAS-luciferase reporter, 20 h; Potency, µM (top dose mostly 53.6 µM), most hits filed as inhibitors; 5.4% of 310,000 active; AID 2551; further: nearly all actives have a fitted effect of over 60% in size
Target sequence (P51450 whole entry, looked up, the tested form may be a part): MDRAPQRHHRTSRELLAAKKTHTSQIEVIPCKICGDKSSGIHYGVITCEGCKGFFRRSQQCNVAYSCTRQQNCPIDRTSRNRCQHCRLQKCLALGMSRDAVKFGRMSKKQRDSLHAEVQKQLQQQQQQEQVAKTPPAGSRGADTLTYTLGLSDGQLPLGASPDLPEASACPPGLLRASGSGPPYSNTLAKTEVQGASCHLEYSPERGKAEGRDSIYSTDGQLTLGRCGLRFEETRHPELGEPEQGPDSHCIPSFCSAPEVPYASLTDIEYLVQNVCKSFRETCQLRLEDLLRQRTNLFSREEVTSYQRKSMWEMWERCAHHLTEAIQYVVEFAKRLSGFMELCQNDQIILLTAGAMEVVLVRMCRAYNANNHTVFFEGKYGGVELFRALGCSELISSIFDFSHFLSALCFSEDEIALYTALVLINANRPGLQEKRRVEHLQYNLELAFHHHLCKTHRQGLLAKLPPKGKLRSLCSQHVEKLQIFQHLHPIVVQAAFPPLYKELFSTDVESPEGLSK
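Drosophila Schneider cells stably carrying a metallothionein-driven Gal4 DBD–ROR gamma fusion and a UAS-Photinus luciferase reporter were exposed to compound for 1 hr, then induced with copper sulfate (700 uM final) for 20 hr at ambient temperature before luminescence reading.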
ELG1 repair inh = inhibitors of ELG1-dependent DNA repair in HEK293T cells; HEK293T ELG1-luciferase reporter, luminescence, 16 h; DNA damage induced by 5-fluorouridine; Potency, µM (highest dose often 46.1 µM), most hits filed as inhibitors; 2.3% of 330,000 active; AID 504467; further: nearly all actives have a fitted effect of over 55% in size
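Reporter activity after DNA damage by 5-fluorouridine is monitored. Compound-treated cells incubate 16 hr at 37 °C, then ONE-Glo is added for 30 min before luminescence reading.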
IL1B secr inh = inhibitors of inflammasome signaling (IL-1 beta secretion); THP-1 LPS/ATP IL-1B secretion, AlphaLISA, 16 h; stronger effect = lower value; activity change, % at 57.5 µM; 4.7% of 360,000 active; in the data active means activity change below about -50%; inconclusive means mostly about -30% to -49%
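THP-1 cells pretreated 1 hr with compounds (up to 57.5 uM final), then stimulated with LPS (250 ng/mL final) plus ATP (1.25 mM final); secreted IL-1B measured by AlphaLISA after 16 hr, decreased signal indicating inhibition.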
TDP1 cell noCPT = qHTS for Inhibitors of human tyrosyl-DNA phosphodiesterase 1 (TDP1): qHTS in cells in absence of CPT; Potency, µM (doses to about 46.2 µM), usual class: inhibitors; 15% of 420,000 active; DT40 Tdp1-/- hTDP1 cells, no CPT, ATP luminescence, 48 h; further: nearly all actives have a fitted effect of over 55% in size
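Growth kinetics read by CellTiter-Glo luminescence after ≥48 hr at 37 °C. Cells: DT40 Tdp1-/- stably carrying human TDP1, 400 per well, compound exposure in the absence of CPT (DMSO vehicle).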
VP16 counter = Gal4-VP16 reporter inhibition counter-screen. Drosophila S2 Gal4-VP16 UAS-luciferase, luminescence, 20 h. Potency, µM (top dose mostly 53.6 µM), usual class: inhibitors. 3.5% of 310,000 active;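 further: Gal4-VP16 expression switched on by copper sulfate through the metallothionein promoter; nearly all actives have a fitted effect of over 50% in size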
Numbers stand for hits; - = inactive; ? = inconclusive; . = not tested or not shown; [ ] = dose if it differs, or a comment. Unless noted, the call rests on the fitted dose curve; in most records, active means well fitted curve in the direction sought with a large enough effect; inconclusive means small, poorly fitted or top-dose-only effect, or another doubt; inactive means no such curve, though single readings can be large; an effect the other way counts as inactive or inconclusive.

SMILES	TDP1 cell CPT	RORgamma inh	ELG1 repair inh	IL1B secr inh	TDP1 cell noCPT	VP16 counter
CSCCCNC(=S)N1CCc2ccccc2C1	-	3.5µM	?	-	-	?
Cc1cccc(Cn2c(NC3CCCC3)nc3c2c(=O)[nH]c(=O)n3C)c1	?	.	.	-	23.1µM	.
O=C1C=CC(=O)N1c1ccc(-c2nc3ccccc3o2)cc1	1.8µM	.	.	-	1.6µM	.
N#CCC(=O)Nc1ccc(C(=O)NCc2cccc(Cl)c2)cc1	-	-	-	-	-	-
CN(C)S(=O)(=O)c1cccc(NC(=O)COc2ccccc2C(=O)Nc2ccccc2)c1	18µM	.	.	?	9.2µM	.
CSc1ccc(C(=O)C2CCCN(C(=O)c3nn(C)c(=O)c4ccccc34)C2)cc1 (configuration not stated)	?	-	-	-	16µM	-
CCC(=O)NC(=S)Nc1ccc(NC(=O)c2ccc([N+](=O)[O-])cc2Cl)cc1	-	-	5.8µM	-	-	-
COc1ccc(OCC(O)CN2CCC(CN3C(=O)c4cccc5cccc(c45)C3=O)CC2)cc1 (configuration not stated)	13µM	-	-	.	21µM	-
COc1ccc(C(C)=O)cc1CC(=O)N(Cc1ccccc1)c1ccccc1	-	?	-	-	?	-
Cc1nc(NC(=O)c2c(-c3ccccc3)c(-c3ccccc3)nn(C)c2=O)sc1C	0.461µM	.	.	.	0.581µM	.
CCOc1c(OC)cccc1C1CC(=O)Nc2cc(OC)c(OC)cc21 (configuration not stated)	?	-	-	-	18.4µM	-
Cn1cncc1C#Cc1ccc(N2C(c3ccsc3)=Cc3ccc(F)cc3C2c2c[nH]c3ccccc23)cc1 (configuration not stated)	?	.	.	-	?	.
O=C(NCc1ccccc1)c1ccc2ccccc2n1	-	-	-	-	-	-
CCc1ccc(C(=O)Nc2ccc3c(c2)n(C)c(=O)n3C)cc1	?	-	?	-	?	-
COc1ccc(-n2c(=S)[nH]c3cc(C(=O)NCc4ccccc4OC)ccc3c2=O)c(OC)c1	-	14µM	-	-	?	14µM
CC(OC(=O)C1CC(O)CN1S(=O)(=O)c1ccccc1[N+](=O)[O-])C(=O)N1CCCCC1 (configuration not stated)	-	-	-	-	-	?
CC(NC(=O)/C=C/c1ccc(Br)cc1)c1ccccc1 (configuration not stated)	16µM	-	-	-	?	-
Fc1ccccc1/C=C/c1ccc2ccccc2n1	?	-[10 µM]	?	-	?	?
COc1ccc(-c2nc(SCC(=O)c3ccc(OC)c(Br)c3)n[nH]2)cc1	?	.	.	.	23µM	.
O=C(CN1CCCN(Cc2ccc(F)cc2)S1(=O)=O)NCc1ccccc1Cl	?	.	.	.	16µM	.
N#Cc1ccc(CN2CCCC3(CCN(C(=O)c4csnn4)CC3)C2)cc1	-	-	.	.	?	-
CCCCNC(=S)N/N=C/c1sccc1C	0.92µM	1.1µM	-	-	1.5µM	-
O=C1OC(c2ccccc2)=N/C1=C/c1cccc(OC(=O)c2cccs2)c1	-	.	.	-52.4	-	.
COc1ccc(N2C(=O)CC(NNC(=O)c3ccc(Br)s3)C2=O)cc1 (configuration not stated)	-	-	-	-64	-	-
C=CC[C@H](CC(=O)OC(C)(C)C)C(=O)OC[C@@H]1CCCN1C(=O)[C@H](CC=C)CC(=O)N[C@H](CO)Cc1ccccc1	25.9µM	.	-	-	?	.
CC1CCCC(C)N1CCOc1cc(N)ccc1C#N (configuration not stated)	-	.	.	-	-	.
NC(=O)CCCSc1nc2ccccc2[nH]1	-	-	-	-	-	-
CCCn1c(Cc2ccccc2)n[nH]c1=S	-	16µM	-	-	-	?
Cc1ccc2[nH]c(CN3CCC(CO)(CC4CCCCO4)CC3)c(C)c2c1 (configuration not stated)	?	-	-	-113	?	-
CC12COC3(C(=O)Nc4ccccc4F)CC1CCC32C (configuration not stated)	-	10µM	-	-	-	-[10 µM]
